Results on 32 compounds are retold here after PubChem BioAssay (Tox21).

The nature of experiment [1]: qHTS assay to identify small molecule antagonists of the estrogen related receptor (ERR) signaling pathway - cell viability counter screen (AID 1224818). Further: potency means the concentration at half of the fitted maximal effect. An outline of the steps:
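Compounds dissolved in DMSO were applied to ERR cells seeded at 2,000 per well 6 h earlier. Cell viability followed 17.5 h later via 30-min CellTiter-Fluor fluorescence.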
On the technique in general: Quantitative high-throughput screening tests each substance at several concentrations.

Experiment [2] can be described thus: qHTS assay to identify small molecule antagonists of the estrogen related receptor (ERR) signaling pathway (AID 1224819; further: nearly all actives have a fitted effect of over 50% in size; further: potency means the concentration at half of the fitted maximal effect). An outline of the steps: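 Compounds dissolved in DMSO were pin-transferred onto ERR cells that had been plated 6 h earlier, and cells were then incubated 18 h at 37 C; signal was luciferase luminescence via One-Glo.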
A short description of experiment [3]: qHTS assay to identify small molecule agonists of the estrogen related receptor (ERR) signaling pathway (AID 1224820). Further: potency means the concentration at half of the fitted maximal effect. A digest of the protocol:
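An ERR cell line provided by NTP was seeded at 2,000 cells per well and allowed to settle for 6 h before compounds in DMSO were added. After 18 h at 37 C, luciferase activity was measured by One-Glo luminescence.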

The nature of experiment [4]: qHTS assay to identify small molecule agonists of the estrogen related receptor signaling pathway with the pleiotropic PPARgamma coactivator (PGC) (AID 1224823). Further: potency means the concentration at half of the fitted maximal effect. A digest of the protocol:
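Compounds dissolved in DMSO are added by pin tool to PGC/ERR cells that have settled for 6 h, and incubation continues 18 h at 37 C. Reporter output is measured as One-Glo luminescence.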

Experiment [5] concerns estrogen-related receptor alpha (ERRalpha) with PGC-1alpha coactivator, human. Kind of experiment: qHTS assay to identify small molecule antagonists of the estrogen related receptor signaling pathway with the pleiotropic PPARgamma coactivator (PGC) (AID 1224821; calls by dose curve;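 further: series mostly up to about 46 µM; lower luminescence signal means antagonism of PGC/ERR signalling; nearly all actives have a fitted effect of over 50% in size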). A digest of the protocol:
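A PGC/ERR cell line supplied by NTP is seeded, allowed 6 h at 37 C, and treated with test compounds in DMSO for 18 h. Signal is then measured as luciferase luminescence using One-Glo.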

Experiment [6] can be described thus: qHTS assay to identify small molecule antagonists of the estrogen related receptor signaling pathway with the pleiotropic PPARgamma coactivator (PGC) cell viability counter screen (AID 1224822; further: series mostly up to about 46 µM). An outline of the steps:
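Counter screen for cell viability: PGC/ERR cells, 6 h pre-incubation after plating, 17.5 h compound exposure at 37 C, fluorescence from CellTiter-Fluor after 30 min.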

Inconclusive results are not listed. Activity calls are given as the source filed them. Unless noted, the call rests on the fitted dose curve; in most records, active means well fitted curve in the direction sought with a large enough effect in the repeat runs; inconclusive means weak or mixed curves; inactive means no such curve, though single readings can be large; an effect the other way counts as inactive or inconclusive.

Regarding `Brc1c(Br)c(Br)c2[nH]cnc2c1Br`, the Potency result in experiment [1], in experiment [3] and in experiment [4] was “inactive” each time. In experiment [2], the Potency is 19.6 µM (active).

For the compound `O=c1[nH]ccc2c(O)cccc12`, the Potency result in experiment [1], in experiment [2], in experiment [5], in experiment [6] and in experiment [4] was “inactive” throughout.

Regarding `Cn1cnc2c(NCc3ccccc3)nc(NCCO)nc21`, the Potency result in experiment [1], in experiment [2], in experiment [5], in experiment [6] and in experiment [4] was “inactive” in each case.

In the case of `CCCN(CC1CC1)c1nc(C)nc(Nc2c(Cl)cc(Cl)cc2Cl)c1Cl`, the Potency entry in experiment [1], in experiment [2], in experiment [3] and in experiment [4] was “inactive” each time.

Consider `CC(N)=NCCCC[C@@H](N)C(=O)O`, for which the Potency result in experiment [1], in experiment [2], in experiment [5], in experiment [6] and in experiment [4] was “inactive” in each case.

As to `Cn1cc(C2=C(c3ccc(Cl)cc3Cl)C(=O)NC2=O)c2ccccc21`, the Potency entry in experiment [1], in experiment [5], in experiment [6] and in experiment [4] was “inactive” in each case. Besides, in experiment [2], the Potency was 21.1 µM (active).

For the compound `NC/C=C\C(=O)O`, the Potency entry in experiment [1], in experiment [2], in experiment [5], in experiment [6] and in experiment [4] was “inactive” throughout.

Consider `NC(=Nc1ccccc1)NC(=O)c1nc(Cl)c(N)nc1N`, for which the Potency result in experiment [1], in experiment [2], in experiment [5], in experiment [6] and in experiment [4] was “inactive” throughout.

With `O=Nc1ccc2oc(=O)ccc2c1`, the Potency result in experiment [1], in experiment [2], in experiment [5] and in experiment [6] was “inactive” in each case.

For the compound `C[C@H](NC(=O)/C(C#N)=C/c1ccc(O)c(O)c1)c1ccccc1`, the Potency result in experiment [1], in experiment [2], in experiment [5], in experiment [6] and in experiment [4] was “inactive” each time.

For the compound `N[C@@H](Cc1ccc(F)cc1)C(=O)O`, the Potency result in experiment [1], in experiment [2], in experiment [5], in experiment [6] and in experiment [4] was “inactive” in each case.

For `CN1C2CCC1CC(OC(c1ccccc1)c1ccccc1)C2` (centres undefined), the Potency result in experiment [1], in experiment [2], in experiment [3] and in experiment [4] was “inactive” each time.

As for `NC(N)=NC(N)=Nc1cccc(Cl)c1`, the Potency result in experiment [1], in experiment [2], in experiment [5], in experiment [6] and in experiment [4] was “inactive” in each case.

On to `CCCn1c(=O)c2[nH]c(C3CCCC3)nc2n(CCC)c1=O`, for which the Potency result in experiment [1], in experiment [2], in experiment [5], in experiment [6] and in experiment [4] was “inactive” throughout.

As to `COc1cc(OC)c(/C=C2/C(=O)Nc3ccccc32)c(OC)c1`, the Potency in experiment [1] and in experiment [2] was 11 µM (active) in each case. For the same compound, the Potency result in experiment [3] and in experiment [4] was “inactive” in each case.

For the compound `Oc1cc2c(cc1O)C(c1ccccc1)CNCC2` (centres undefined), the Potency result in experiment [1], in experiment [2], in experiment [3] and in experiment [4] was “inactive” in each case.

For `CC(=O)O[C@H]1C[C@@H]2CC[C@@H]3[C@H](CC[C@@]4(C)[C@H]3C[C@H]([N+]3(C)CCCCC3)[C@@H]4OC(C)=O)[C@@]2(C)C[C@@H]1[N+]1(C)CCCCC1`, the Potency entry in experiment [1], in experiment [2], in experiment [5], in experiment [6] and in experiment [4] was “inactive” each time.

For the compound `Oc1ccc2ccccc2c1SSc1c(O)ccc2ccccc12`, the Potency entry in experiment [1], in experiment [3] and in experiment [4] was “inactive” each time. In experiment [2], the Potency was 20.3 µM (active).

Consider `COc1cc(/C=C(\C#N)C(=O)Nc2nnc(C(F)(F)F)s2)ccc1OCc1ccc(C(F)(F)F)cc1C(F)(F)F`, for which the Potency entry in experiment [1], in experiment [3] and in experiment [4] was “inactive” each time. Further, the Potency in experiment [2] is 6.43 µM (active).

As to `N[C@H](CCCP(=O)(O)O)C(=O)O`, the Potency result in experiment [1], in experiment [2], in experiment [5], in experiment [6] and in experiment [4] was “inactive” each time.

Consider `C[N+]1(CCCCC[N+]2(C)CCCC2)CCCC1`, for which the Potency entry in experiment [1], in experiment [2], in experiment [5], in experiment [6] and in experiment [4] was “inactive” in each case.

For `CC(=O)NNC(=O)N1Cc2ccccc2Oc2ccc(Cl)cc21`, the Potency entry in experiment [1], in experiment [2], in experiment [5], in experiment [6] and in experiment [4] was “inactive” each time.

On to `CCOC(=O)[C@H](CCc1ccccc1)N[C@@H](C)C(=O)N1[C@H](C(=O)O)C[C@H]2CCCC[C@@H]21`, for which the Potency result in experiment [1], in experiment [2], in experiment [3] and in experiment [4] was “inactive” each time.

Regarding `Cc1cccc(/C=C/c2ccccc2)n1`, the Potency entry in experiment [1] and in experiment [2] was “inactive” throughout. Also, the Potency in experiment [3] was 13.3 µM (active); in experiment [4] it was 13.9 µM (active).

Turning to `CC(=O)/C(C)=N/O`, the Potency result in experiment [1], in experiment [2], in experiment [5], in experiment [6] and in experiment [4] was “inactive” in each case.

On to `CC(N)(Cc1ccc(O)cc1)C(=O)O` (centres undefined), for which the Potency result in experiment [1], in experiment [2], in experiment [5], in experiment [6] and in experiment [4] was “inactive” each time.

Take `C=C1C[C@@]23CC[C@H]4[C@@](C)(CCC[C@@]4(C)C(=O)OC4OC(CO)C(O)C(O)C4O)[C@@H]2CC[C@]1(OC1OC(CO)C(O)C(O)C1OC1OC(CO)C(O)C(O)C1O)C3` (some centres undefined): the Potency entry in experiment [1], in experiment [2], in experiment [3] and in experiment [4] was “inactive” in each case.

In the case of `CNC(=O)c1cc2c(cn1)[nH]c1ccccc12`, the Potency result in experiment [1], in experiment [2], in experiment [5], in experiment [6] and in experiment [4] was “inactive” throughout.

As for `N[C@H](C(=O)O)[C@H](Cc1ccccc1)C(=O)O`, the Potency entry in experiment [1], in experiment [2], in experiment [5], in experiment [6] and in experiment [4] was “inactive” throughout.

Consider `Cc1cccc(C(=O)NCN2CCN(c3ccccc3C#N)CC2)c1`, for which the Potency result in experiment [1], in experiment [2], in experiment [5], in experiment [6] and in experiment [4] was “inactive” each time.

With `CC(=O)[C@H]1CCC2C3CC=C4C[C@@H](OS(=O)(=O)O)CC[C@]4(C)C3CC[C@@]21C` (some centres undefined), the Potency result in experiment [1], in experiment [2], in experiment [5], in experiment [6] and in experiment [4] was “inactive” each time.

As for `CNc1ncnc2c1ncn2[C@H]1C[C@H](OP(=O)(O)O)[C@@H](COP(=O)(O)O)O1`, the Potency entry in experiment [1], in experiment [2], in experiment [5], in experiment [6] and in experiment [4] was “inactive” throughout.
